PubChem BioAssay (NCATS)
Several values for one entry are separate records, joined by “and”; a condition that tells them apart may be missing. Equal entries are not always repeated. Results filed as inconclusive are left out. Where a call stands in place of a potency, no number is given. Activity calls are given as the source filed them. Unless noted, calls follow the shape of the dose curve; as a rule, active = well fitted curve in the direction sought with a large enough effect; inconclusive = small, poorly fitted or top-dose-only effect, or another doubt; inactive = no such curve, though single readings can be large; an effect the other way counts as inactive or inconclusive.

How the values were obtained:
[1] = Cell Viability - Jurkat (AID 426;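 active = dose-dependent loss of cell ATP signal giving a full or clear fitted curve, ranked by lower potency value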; also: potency is read from the fitted curve at half-maximal effect); conditions: qHTS
Outline: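 qHTS, 1536-well; Jurkat E6-1, 5000 cells/well, complete medium; cpd 40 hr, 37 °C; CellTiter-Glo 20 min RT; luminescence. AC50 by Hill fit.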

[2] = Cell Viability - MRC5 (AID 434; calls by dose curve;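 also: potency is read from the fitted curve at half-maximal effect; potency reflects cytotoxicity seen as loss of intracellular ATP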); conditions: MRC5 lung fibroblast viability, qHTS
Outline: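 qHTS cytotoxicity in human lung fibroblast MRC5 cells; 40 hr treatment, 37 °C; cellular ATP by luciferase luminescence; DMSO = 0%, 100 uM tamoxifen = 100% inhibition; Hill-fit AC50.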

[3] = Cell Viability - NIH 3T3 (AID 541); conditions: NIH 3T3 cell viability, qHTS; activity change, negative = cytotoxicity: at 92.2 µM (top of the series); also: nearly all actives have a fitted effect of over 25% in size
Outline: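 Luminescent ATP signal (CellTiter-Glo) served as the viability read-out after NIH 3T3 cells were exposed to compounds over a concentration range for 40 hr at 37 °C. Hill-equation modelling of concentration-response data gave AC50.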

[4] = Cell Viability - H-4-II-E (AID 543); conditions: H-4-II-E rat hepatoma viability; series mostly up to 92.2 µM; also: nearly all actives have a fitted effect of over 35% in size
Outline: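 Luminescent ATP signal (CellTiter-Glo) served as the viability read-out, with cytotoxicity seen as a concentration-dependent ATP drop. Cells were treated for 40 hours in complete medium. AC50 values derive from Hill-equation modelling.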

[5] = Cell Viability - LYMP2-022 (AID 987); conditions: LYMP2-022 lymphoblastoid cell viability; series mostly up to 92.2 µM; also: nearly all actives have a fitted effect of over 55% in size
Outline: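 qHTS: human lymphoblastoid cells 2500/well; 5 hr 37 C; cpd added; 24 hr 37 C; CellTiter-Glo, 30 min RT; luminescence. AC50 via Hill fit; tetraoctylammonium bromide positive ctrl.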

[6] = Cell Viability - LYMP2-024 (AID 988); conditions: LYMP2-024 lymphoblastoid cell viability; series mostly up to 92.2 µM; also: nearly all actives have a fitted effect of over 60% in size
Outline: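 Steps: seed 2500 cells/well, 5 hr 37 C; add compound, 24 hr 37 C; add CellTiter-Glo, 30 min room temperature; read luminescence. AC50 derived by Hill modelling of concentration-dependent ATP loss.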

[7] = target: Bile acid receptor (Homo sapiens) (UniProt Q96RI1); test: qHTS assay for small molecule agonists of farnesoid X receptor signaling (AID 588527; calls by dose curve); conditions: HEK293T FXR-UAS-bla, beta-lactamase ratio, 16 h; stronger effect = higher value
Outline: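 Quantitative HTS used FXR-UAS-bla HEK293T cells with 16 h compound incubation at 37 C. EC50 values came from concentration-response curves normalized to chenodeoxycholic acid.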

[8] = target: Glucocorticoid receptor (Homo sapiens) (UniProt P04150); test: qHTS assay for small molecule antagonists of glucocorticoid receptor signaling (AID 588533; active = well fitted inhibition curve with a large enough effect in the signal ratio, with a control signal flat, not every such curve was filed as active; the % refers to the signal ratio;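 also: cells stimulated with 2 nM dexamethasone as agonist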); conditions: HeLa MMTV-bla, GRE beta-lactamase ratio, antagonist mode, 18 h; series mostly up to 76.8 µM
Outline: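 Antagonist-mode qHTS: compound titrations added to GRE-bla HeLa cells, then dexamethasone 2 nM final; 18 h, 37 C. CCF4 FRET fluorescence normalized to dexamethasone and DMSO; IC50 from Hill fit.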

[9] = qHTS assay for small molecule antagonists of peroxisome proliferator-activated receptor delta signaling (AID 588535; active = well fitted inhibition curve with a large enough effect in the signal ratio, with a control signal flat, not every such curve was filed as active; the % refers to the signal ratio;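 as to max response: cells co-treated with a PPAR-delta agonist as stimulator during compound exposure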); conditions: HEK293T PPARd-UAS-bla, beta-lactamase FRET ratio, 18 h; 460 nm channel
Outline: (§1)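 HEK293T PPAR-delta-UAS-bla cells, 4000/well, 2% charcoal/dextran FBS; 5 h 37 C; cpd titration; 18 h 37 C; CCF4 2 h RT; FI 460/530 nm; Hill fit → IC50, efficacy.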

[10] = target: Peroxisome proliferator-activated receptor delta (Homo sapiens) (UniProt Q03181); test: as above; conditions: HEK293T PPARd-UAS-bla, beta-lactamase FRET ratio, 18 h; series mostly up to 76.7 µM
Outline: as §1

[11] = target: Peroxisome proliferator-activated receptor gamma (Homo sapiens) (UniProt P37231); test: qHTS assay for small molecule agonists of peroxisome proliferator-activated receptor gamma signaling (AID 588536; active = well fitted curve in the direction sought with a large enough effect in the signal ratio, with a control signal flat, not every such curve was filed as active; the % refers to the signal ratio); conditions: HEK293 PPARg-UAS-bla, beta-lactamase ratio, 16 h, percent of rosiglitazone response, DMSO as zero; series mostly up to 76.7 µM
Outline: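 HEK293 UAS-bla reporter line, 1% charcoal/dextran FBS; titration, 16 h, 37 C; CCF4 loading 2 h RT; fluorescence 460/530 nm. Normalized to rosiglitazone 2 uM = 100%, DMSO = 0%.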

[12] = target: Vitamin D3 receptor (Homo sapiens) (UniProt P11473); test: qHTS assay for small molecule agonists of vitamin D receptor signaling (AID 588543; calls by dose curve); conditions: HEK293T VDR-UAS-bla, beta-lactamase ratio, 16 h; series mostly up to 76.8 µM
Outline: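 β-lactamase reporter, VDR-UAS-bla HEK293T, agonist mode. Cells plated 5 h at 37 °C, compound titration 16 h at 37 °C, CCF4 dye 2 h RT, ratio 460/530 nm. Hill fit → EC50, efficacy vs 50 nM 1α,25-(OH)2D3.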

[13] = target: Thyroid hormone receptor beta (Homo sapiens) (UniProt P10828); test: qHTS assay for small molecule agonists of thyroid hormone receptor beta signaling (AID 588545; calls by dose curve); conditions: TR-UAS-bla GripTite HEK 293, beta-lactamase ratio, agonist mode, 18 h; series mostly up to 76.7 µM
Outline: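 Cells (2500/well) were seeded, incubated 4 hrs at 37 C, dosed with a compound series, incubated 18 hrs, loaded with CCF4 dye for 2 hrs at RT, then read for fluorescence. Data were scaled between DMSO (0%) and 10 nM T3 (100%).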

[14] = qHTS assay for small molecule activators of the p53 signaling pathway (AID 651743; active = well fitted activation curve with a large enough effect in the signal ratio, not every such curve was filed as active; the % refers to the signal ratio); conditions: HCT-116 p53RE-bla, beta-lactamase FRET ratio, 16 h; activation: stronger effect = higher value
Outline: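 Read-out is fluorescence intensity from the LiveBLAzer B/G FRET substrate, added for 2 hours at room temperature after HCT-116 p53RE-bla cells had been incubated with compounds for 16 hours at 37 C.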

[15] = qHTS assay for environmental chemicals that activate the Aryl hydrocarbon Receptor (AhR) signaling pathway (AID 651777); conditions: 1A2-DRE human hepatoma cells, luciferase, 24 h; activation: stronger effect = higher value; also: nearly all actives have a fitted effect of over 15% in size
Outline: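 Human hepatoma 1A2-DRE cells stably carrying a DRE/CYP1A2 promoter–luciferase reporter, 1,200 cells/well, exposed to compound 24 hr at 37 C. Luciferase read by One-Glo luminescence after 30 min at room temperature; increased signal marks AhR activation.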

[16] = qHTS assay for small molecule agonists of the antioxidant response element (ARE) signaling pathway measured by Nrf2-dependant transcriptional activity (AID 720636; active = well fitted curve in the direction sought with a large enough effect in the repeat runs; an effect the other way counts as inactive or inconclusive); conditions: ARE-luc HepG2, Nrf2 luciferase reporter, 16 h; series mostly up to 92.4 µM
Outline: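 ARE-luc HepG2 cells carrying an Nrf2-responsive luciferase reporter, in medium with 1% dialyzed FBS, exposed to compound for 16 hr at 37 C, 5% CO2. Luminescence read 30 min after ONE-Glo addition.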

[17] = Cell Viability - HepG2 (AID 433; calls by dose curve;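 also: potency is read from the fitted curve at half-maximal effect; potency for ATP loss meaning cytotoxicity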); conditions: qHTS
Outline: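 ATP luminescence (CellTiter-Glo) after 40 h compound exposure, 37 °C, HepG2, 1500 cells/well, complete medium. Normalized: DMSO = basal, 100 uM tamoxifen = 100% inhibition. AC50 via standard Hill equation.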

[18] = target: Glucocorticoid receptor (Homo sapiens) (UniProt P04150); test: qHTS assay for small molecule agonists of glucocorticoid receptor signaling (AID 588532; active = well fitted curve in the direction sought with a large enough effect in the signal ratio, with a control signal flat; the % refers to the signal ratio); conditions: HeLa MMTV-bla, beta-lactamase ratio, agonist, 18 h; stronger effect = higher value; percent of dexamethasone control, DMSO zero
Outline: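 Using MMTV-bla HeLa cells in medium with 1% stripped FBS and 25 mM HEPES, compounds were titrated and incubated overnight-length (18 h). Beta-lactamase cleavage of CCF4 was quantified by dual-emission fluorescence.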

[19] = target: Estrogen receptor (Homo sapiens) (UniProt P03372); test: qHTS assay for small molecule antagonists of estrogen receptor alpha signaling (AID 588513; active = well fitted curve in the direction sought with a large enough effect in the signal ratio, with a control signal flat, not every such curve was filed as active; the % refers to the signal ratio); conditions: ER-alpha-UAS-bla HEK293, beta-lactamase ratio, antagonist mode; series mostly up to 76.9 µM
Outline: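 Beta-lactamase reporter, antagonist mode, HEK 293 GripTite cells; 0.5nM E2 stimulus, 18 h, 37 C; CCF4 dye 2 h RT; fluorescence. IC50 and efficacy from Hill fits, normalized to E2 and DMSO.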

[20] = target: Estrogen receptor (Homo sapiens) (UniProt P03372); test: qHTS assay for small molecule agonists of estrogen receptor alpha signaling (AID 588514; calls by dose curve; also: nearly all actives have a fitted effect of over 70% in size); conditions: ER-alpha-UAS-bla HEK293, beta-lactamase ratio, 18 h; series mostly up to 76.8 µM
Outline: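 Cells were plated at 5000/well, incubated 4 hrs at 37 C, dosed with compound titration series, incubated 18 hrs at 37 C, loaded with CCF4 dye for 2 hrs at RT, then fluorescence was read.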

Sequence of Peroxisome proliferator-activated receptor gamma (Homo sapiens) (P37231 whole entry, looked up): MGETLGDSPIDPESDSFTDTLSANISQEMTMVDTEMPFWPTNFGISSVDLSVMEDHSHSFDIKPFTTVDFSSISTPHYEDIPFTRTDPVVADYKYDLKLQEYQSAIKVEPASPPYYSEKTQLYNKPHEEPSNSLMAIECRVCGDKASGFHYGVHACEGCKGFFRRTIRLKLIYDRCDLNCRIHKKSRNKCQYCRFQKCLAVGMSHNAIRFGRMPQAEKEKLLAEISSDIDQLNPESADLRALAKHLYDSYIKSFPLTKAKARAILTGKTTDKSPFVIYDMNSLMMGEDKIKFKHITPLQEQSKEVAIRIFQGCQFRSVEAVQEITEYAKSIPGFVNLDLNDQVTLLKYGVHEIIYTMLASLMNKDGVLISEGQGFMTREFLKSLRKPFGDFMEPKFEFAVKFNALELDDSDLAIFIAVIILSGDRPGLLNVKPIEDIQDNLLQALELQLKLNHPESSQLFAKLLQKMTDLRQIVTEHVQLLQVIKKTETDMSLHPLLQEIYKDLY
Sequence of Vitamin D3 receptor (Homo sapiens) (P11473 whole entry, looked up): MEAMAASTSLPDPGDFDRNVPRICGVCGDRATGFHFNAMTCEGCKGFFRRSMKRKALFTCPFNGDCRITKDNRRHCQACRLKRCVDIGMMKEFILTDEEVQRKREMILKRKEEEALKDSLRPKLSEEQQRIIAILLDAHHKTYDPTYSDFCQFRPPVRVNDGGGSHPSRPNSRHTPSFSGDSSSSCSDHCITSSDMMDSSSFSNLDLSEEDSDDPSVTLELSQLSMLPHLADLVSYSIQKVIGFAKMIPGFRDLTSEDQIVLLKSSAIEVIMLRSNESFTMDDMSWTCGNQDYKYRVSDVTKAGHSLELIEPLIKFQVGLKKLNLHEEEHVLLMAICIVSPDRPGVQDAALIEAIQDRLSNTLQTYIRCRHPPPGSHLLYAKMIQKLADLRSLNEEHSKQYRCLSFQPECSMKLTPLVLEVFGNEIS
Sequence of Peroxisome proliferator-activated receptor delta (Homo sapiens) (Q03181 whole entry, looked up): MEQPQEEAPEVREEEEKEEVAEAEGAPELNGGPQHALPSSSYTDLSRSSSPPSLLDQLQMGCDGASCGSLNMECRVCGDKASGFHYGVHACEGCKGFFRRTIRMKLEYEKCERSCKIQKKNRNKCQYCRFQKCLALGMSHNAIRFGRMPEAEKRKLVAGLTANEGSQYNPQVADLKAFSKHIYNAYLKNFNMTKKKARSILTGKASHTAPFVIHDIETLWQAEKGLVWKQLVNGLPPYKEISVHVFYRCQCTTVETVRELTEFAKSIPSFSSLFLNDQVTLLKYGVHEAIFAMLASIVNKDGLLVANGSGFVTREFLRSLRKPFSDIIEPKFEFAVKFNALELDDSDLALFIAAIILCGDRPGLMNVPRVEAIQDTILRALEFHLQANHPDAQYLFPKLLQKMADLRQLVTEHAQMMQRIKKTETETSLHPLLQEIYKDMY
Sequence of Bile acid receptor (Homo sapiens) (Q96RI1 whole entry, looked up): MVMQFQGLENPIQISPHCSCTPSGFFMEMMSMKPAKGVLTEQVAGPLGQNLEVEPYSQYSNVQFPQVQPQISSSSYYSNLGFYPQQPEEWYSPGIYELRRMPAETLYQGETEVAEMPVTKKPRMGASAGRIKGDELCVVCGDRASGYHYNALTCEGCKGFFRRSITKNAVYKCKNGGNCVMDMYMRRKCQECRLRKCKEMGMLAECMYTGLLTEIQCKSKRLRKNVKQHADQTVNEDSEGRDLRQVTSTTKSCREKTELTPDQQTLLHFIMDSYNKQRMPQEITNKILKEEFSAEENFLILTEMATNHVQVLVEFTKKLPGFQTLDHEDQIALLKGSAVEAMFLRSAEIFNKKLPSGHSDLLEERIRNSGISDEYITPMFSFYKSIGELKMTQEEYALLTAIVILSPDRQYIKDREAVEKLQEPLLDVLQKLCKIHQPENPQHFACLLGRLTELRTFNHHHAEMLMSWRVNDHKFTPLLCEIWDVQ
Sequence of Glucocorticoid receptor (Homo sapiens) (P04150 whole entry, looked up): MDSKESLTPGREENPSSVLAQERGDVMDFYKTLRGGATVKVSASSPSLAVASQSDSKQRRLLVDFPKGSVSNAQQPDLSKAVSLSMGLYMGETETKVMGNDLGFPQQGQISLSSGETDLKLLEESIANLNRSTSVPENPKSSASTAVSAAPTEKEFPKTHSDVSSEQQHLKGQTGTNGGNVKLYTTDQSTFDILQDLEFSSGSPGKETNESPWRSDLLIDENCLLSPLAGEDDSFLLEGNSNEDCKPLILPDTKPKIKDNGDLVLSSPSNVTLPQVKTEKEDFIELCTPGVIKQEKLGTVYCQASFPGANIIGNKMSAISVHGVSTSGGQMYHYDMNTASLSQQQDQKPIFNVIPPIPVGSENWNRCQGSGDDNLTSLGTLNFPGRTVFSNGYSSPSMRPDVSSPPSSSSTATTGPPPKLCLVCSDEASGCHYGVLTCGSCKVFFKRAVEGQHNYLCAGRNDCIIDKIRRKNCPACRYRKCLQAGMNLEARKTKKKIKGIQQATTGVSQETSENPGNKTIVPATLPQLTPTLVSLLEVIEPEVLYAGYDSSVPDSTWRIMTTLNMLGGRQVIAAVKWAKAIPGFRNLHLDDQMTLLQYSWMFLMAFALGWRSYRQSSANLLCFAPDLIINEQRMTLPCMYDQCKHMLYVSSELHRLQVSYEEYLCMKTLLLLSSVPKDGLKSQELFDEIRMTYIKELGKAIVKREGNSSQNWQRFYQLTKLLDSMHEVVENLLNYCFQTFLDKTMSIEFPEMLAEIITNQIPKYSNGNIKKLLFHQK
Sequence of Thyroid hormone receptor beta (Homo sapiens) (P10828 whole entry, looked up): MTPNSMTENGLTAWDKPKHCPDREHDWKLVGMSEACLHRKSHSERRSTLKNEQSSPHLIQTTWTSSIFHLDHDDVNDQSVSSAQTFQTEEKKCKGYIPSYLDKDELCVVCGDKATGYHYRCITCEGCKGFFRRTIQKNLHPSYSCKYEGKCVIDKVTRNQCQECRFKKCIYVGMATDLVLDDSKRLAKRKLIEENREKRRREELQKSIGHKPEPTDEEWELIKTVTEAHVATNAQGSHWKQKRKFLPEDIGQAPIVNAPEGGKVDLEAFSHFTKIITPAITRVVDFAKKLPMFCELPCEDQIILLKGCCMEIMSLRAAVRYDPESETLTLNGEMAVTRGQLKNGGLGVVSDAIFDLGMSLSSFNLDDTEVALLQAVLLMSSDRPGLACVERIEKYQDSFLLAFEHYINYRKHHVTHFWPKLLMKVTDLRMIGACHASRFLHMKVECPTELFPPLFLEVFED
Sequence of Estrogen receptor (Homo sapiens) (P03372 whole entry, looked up): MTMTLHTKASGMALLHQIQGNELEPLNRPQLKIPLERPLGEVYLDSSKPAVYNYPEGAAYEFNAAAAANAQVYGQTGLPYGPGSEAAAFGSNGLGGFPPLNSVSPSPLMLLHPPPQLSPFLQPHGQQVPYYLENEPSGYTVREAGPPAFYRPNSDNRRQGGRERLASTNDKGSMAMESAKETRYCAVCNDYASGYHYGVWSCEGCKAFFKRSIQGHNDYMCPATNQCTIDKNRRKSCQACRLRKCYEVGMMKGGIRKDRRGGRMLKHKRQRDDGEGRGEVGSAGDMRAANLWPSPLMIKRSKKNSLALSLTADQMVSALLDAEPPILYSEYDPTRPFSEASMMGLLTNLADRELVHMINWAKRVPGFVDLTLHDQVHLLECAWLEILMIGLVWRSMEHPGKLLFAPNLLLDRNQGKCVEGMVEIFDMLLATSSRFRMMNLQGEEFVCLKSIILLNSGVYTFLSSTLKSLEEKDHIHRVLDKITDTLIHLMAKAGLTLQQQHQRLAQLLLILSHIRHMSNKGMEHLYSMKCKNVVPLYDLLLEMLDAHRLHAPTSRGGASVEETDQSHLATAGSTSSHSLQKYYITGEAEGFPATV

O=P(OCCCl)(OCCCl)OCCCl
Potency [1]: > 92 µM (inactive)
Potency [2]: > 92 µM (inactive)
Potency [3]: inactive
Potency [4]: inactive
Potency [5]: inactive
Potency [6]: inactive
activation [7]: -0.898% (inactive)
outcome [8]: inactive
max response [9]: 19.2%
outcome [10]: inactive
outcome [11]: inactive
outcome [12]: inactive
Potency [13]: inactive
activation [14]: -2.67% (inactive)
activation [15]: 0.332% (inactive)
Potency [16]: inactive

Nc1cc(Cl)cc(C(=O)O)c1Cl
Potency [1]: > 92 µM (inactive)
Potency [17]: > 92 µM (inactive)
Potency [3]: inactive
Potency [5]: inactive
Potency [6]: inactive
max response [9]: -17.7% and 9.43%
outcome [10]: inactive
outcome [11]: inactive
outcome [12]: inactive
Potency [13]: inactive
activation [14]: -3.99% (inactive) and 3.61% (inactive)
activation [15]: 7.92% (inactive) and 6.33% (inactive)

Cl/C=C/CCl
Potency [1]: > 92 µM (inactive)
Potency [2]: > 92 µM (inactive)
Potency [3]: inactive
Potency [4]: inactive
Potency [6]: inactive
activation [18]: 1.37% (inactive)
outcome [8]: inactive
max response [9]: 5.14%
outcome [10]: inactive
outcome [11]: inactive
Potency [13]: inactive
Potency [16]: inactive

O=[N+]([O-])c1cccc(O)c1
Potency [1]: > 92 µM (inactive)
Potency [17]: > 92 µM (inactive)
Potency [3]: inactive
Potency [4]: inactive
Potency [6]: inactive
activation [7]: -2.84% (inactive)
outcome [11]: inactive
Potency [13]: inactive
activation [14]: -2.9% (inactive)
activation [15]: 1.58% (inactive)
Potency [16]: inactive

O=C(O)CCl
Potency [1]: > 92 µM (inactive)
Potency [17]: > 92 µM (inactive)
Potency [3]: inactive
Potency [5]: inactive
Potency [6]: inactive
activation [18]: 1.7% (inactive)
outcome [11]: inactive
outcome [12]: inactive
Potency [16]: inactive

Nc1ncc([N+](=O)[O-])s1
Potency [1]: > 92 µM (inactive)
Potency [17]: > 92 µM (inactive)
Potency [3]: inactive
Potency [4]: inactive
Potency [5]: inactive
Potency [6]: inactive
Potency [19]: inactive
Potency [20]: inactive
activation [7]: -2.74% (inactive)
outcome [8]: inactive
max response [9]: 30.2%
outcome [10]: inactive
outcome [11]: inactive
outcome [12]: inactive
Potency [13]: inactive
activation [14]: -4.14% (inactive)
activation [15]: 1.78% (inactive)
Potency [16]: inactive

c1ccc2c(c1)CCNC2
Potency [1]: > 92 µM (inactive)
Potency [17]: > 92 µM (inactive)
Potency [3]: inactive
Potency [4]: inactive
Potency [5]: inactive
max response [9]: 5.94%
outcome [10]: inactive
outcome [11]: inactive
activation [14]: -2.09% (inactive)
activation [15]: -1.3% (inactive)
Potency [16]: inactive

[O-][Cl+2]([O-])O
Potency [1]: > 92 µM (inactive)
Potency [17]: > 92 µM (inactive)
Potency [3]: inactive
Potency [4]: inactive
Potency [5]: inactive
Potency [6]: inactive
Potency [19]: inactive
Potency [20]: inactive
activation [7]: -2.85% (inactive)
outcome [11]: inactive
outcome [12]: inactive
activation [14]: 0.222% (inactive)
activation [15]: 0.0972% (inactive)
